Measurements published in PubChem BioAssay AID540276 (National Center for Advancing Translational Sciences (NCATS), 2011).
Screen size: about 300,000 compounds; about 5,400 (1.8%) were called active. Inconclusive results (about 28%) are left out. Calls come from the whole dose curve; tested in HEK293 cells. Shown is part of a subset that was picked to be rich in actives.

Experiment: qHTS for inhibitors of binding or entry into cells for Marburg Virus
Settings: Marburg virus pseudotyped entry inhibition, cell reporter; series mostly up to 37.8 µM; activity change, negative = inhibition: at the top concentration
% is set by controls: 0 for no effect and ±100 for the full control effect; potency is the fitted concentration of half-maximal effect.

| Structure (SMILES) | activity change, negative = inhibition | Potency |
| --- | --- | --- |
| c1ccc(CCc2ccccn2)cc1 | -5.92% (inactive) |  |
| O=C1CCCCC1Sc1ccc(Cl)cc1[N+](=O)[O-] (stereo not drawn) | 13% [at 46.1 µM] (inactive) |  |
| CC1CCCCC1NC(=O)Cn1c(=O)cnc2ccccc21 (stereo not drawn) | 14.6% [at 46.1 µM] (inactive) |  |
| Cc1ccc(-n2c(-c3ccc([N+](=O)[O-])cc3)nc3ccccc3c2=O)cc1 | -30.2% [at 46.1 µM] (inactive) |  |
| O=C(CC1SC(N2CCCC2)=NC1=O)Nc1ccc(C(=O)NCCc2ccc(F)cc2)cc1 (stereo not drawn) | 16.2% (inactive) |  |
| O=C(COc1ccc(S(=O)(=O)N2CCOCC2)cc1Cl)N1CCOCC1 | 5.41% [at 46.1 µM] (inactive) |  |
| COc1ccc(C(=O)Nc2ccccc2C(=O)N/N=C/c2ccc(O)c(OC)c2)cc1 |  | 0.398 µM (active) |
| O=C(O)c1cc2c(cc1NC(=O)c1c(F)cccc1Cl)OCCCO2 | 2.18% [at 46.1 µM] (inactive) |  |
| c1ccc(Nc2nc(N3CCOCC3)c3ccccc3n2)cc1 |  | 12.6 µM (active) |
| CC(C)Oc1ccc(S(=O)(=O)N2CCOCC2)cc1NC(=O)C1CSC2(C)CCC(=O)N12 (stereo not drawn) | -14.7% [at 46.1 µM] (inactive) |  |
| Cc1cc(C(=O)Nc2ccccc2N2CCOCC2)c2ccccc2n1 | -16.1% (inactive) |  |
| Cc1ccc(OCC(=O)N/N=C/c2ccncc2)cc1 | 13.4% (inactive) |  |
| Cc1cc(C)c(S(=O)(=O)N(C)CC(=O)NCC2CCCO2)c(C)c1 (stereo not drawn) | -8.6% [at 46.1 µM] (inactive) |  |
| CC(C(=O)c1ccc(-c2ccccc2)cc1)[n+]1cccc(Br)c1 (stereo not drawn) | -1.4% [at 46.1 µM] (inactive) |  |
| Nc1nc(Nc2ccccc2)nc(NCCO)c1[N+](=O)[O-] | 1.16% (inactive) |  |
| COc1cc(-n2c(=S)[nH]c3ccc(C)cc3c2=O)c(Cl)cc1Cl |  | 5.62 µM (active) |
| CC(C)Nc1nnc(SC(C)C(=O)N(C)C2CCCCC2)s1 (stereo not drawn) | -2.09% [at 46.1 µM] (inactive) |  |
| CC(C)CO/N=C1\C[C@@H](O)[C@@H](O)[C@@H]2[C@@H]3C(=O)N(C[C@@H]4CCCO4)C(=O)[C@@H]3CC[C@@H]12 | -9.86% [at 14.2 µM] (inactive) |  |
| COc1c(O)ccc2c1-c1c3c(cc4c1C(C2)N(C)CC4)OCO3 (stereo not drawn) | 3.76% (inactive) |  |
| Cc1ccc(CN2CCN(Cc3ccc4ncccc4c3)CC2CCO)cc1 (stereo not drawn) | -22.5% [at 46.1 µM] (inactive) |  |
| O=C(O)c1ccc(Cn2cnc3c(=S)nc[nH]c32)cc1 | 1.1% [at 46.1 µM] (inactive) |  |
| CC(Nc1ccc([N+](=O)[O-])cc1[N+](=O)[O-])c1ccccc1 (stereo not drawn) | -12.3% (inactive) |  |
| COc1ccccc1CC(=O)NCCc1c[nH]c2ccccc12 | -23.9% [at 46.1 µM] (inactive) |  |
| O=C(CCc1nnc2ccc(NCc3ccccc3Cl)nn12)NCC1CCN(C2CCCC2)C1 (stereo not drawn) | -0.332% [at 46.1 µM] (inactive) |  |
| CCOC(=O)Cc1[nH]nc2c1[C@H](c1cc(OC)ccc1OC)C(C#N)=C(N)O2 | 5.26% (inactive) |  |
| Cc1ccc(-c2noc(CCC(N)=O)n2)cc1 | 7.01% (inactive) |  |

| Structure (SMILES) | activity change, negative = inhibition | Potency |
| --- | --- | --- |
| Cc1cc(NC(=O)CSc2nnnn2-c2ccc(F)cc2)no1 | 2.91% [at 46.1 µM] (inactive) |  |
| O=C1CCc2cc(S(=O)(=O)Nc3ccc(C(F)(F)F)cc3)cc3c2N1CC3 | -13.7% (inactive) |  |
| COc1ccc(CCNc2nc(C)cc(C)n2)cc1OC | 0.762% [at 46.1 µM] (inactive) |  |
| CC1CN(C(=O)CCC(=O)NCCCN2CCC(Cc3ccccc3)CC2)c2cc(Cl)ccc2O1 (stereo not drawn) |  | 11.2 µM (active) |
| CCCCn1c(N)c(N(CCC(C)C)C(=O)CC2OC(=O)c3ccccc32)c(=O)[nH]c1=O (stereo not drawn) | 18% (inactive) |  |
| O=[N+]([O-])c1ccccc1OCCCCN1CCCCC1 | 9.45% (inactive) |  |
| Cc1ccc(NC(=O)c2cc(-c3ccc(C)o3)nc3ccccc23)nc1 | -6.53% (inactive) |  |
| Cc1ccc(NC(=O)C(C)OC(=O)C2CC3CCCC(C2)C3=O)cc1S(=O)(=O)N1CCOCC1 (stereo not drawn) | 19.8% (inactive) |  |
| O=C(Nc1cnn(Cc2ccc(Cl)cc2)c1)C1CCCC1 | 2.69% (inactive) |  |
| O=C(Nc1ccc(S(=O)(=O)N2CCOCC2)cc1)C1CCN(S(=O)(=O)c2ccc(Cl)cc2)CC1 | 3.31% (inactive) |  |
| COc1cccc(CNS(=O)(=O)c2ccc3c(c2)CC(C)N3C(C)=O)c1 (stereo not drawn) | -18.3% [at 46.1 µM] (inactive) |  |
| c1ccc(-c2cn3cccnc3n2)cc1 | 17.4% (inactive) |  |
| CCOc1ccc(CN2CCNC(=O)C2CC(=O)NCCCC2CCCC2)cc1 (stereo not drawn) | 10.3% (inactive) |  |
| CC1CCCCC1NC(=O)c1cn(C)c2ccc(S(=O)(=O)N3CCOCC3)cc2c1=O (stereo not drawn) | 19% [at 46.1 µM] (inactive) |  |
| CC(=O)c1c(C)[nH]c(C(=O)COC(=O)c2cccs2)c1C | -11.6% (inactive) |  |
| COc1ccc(C(=O)Nc2ccc(S(=O)(=O)NC(C)C)cc2)cc1 | -1.9% (inactive) |  |
| O=C1CC(C(=O)O)NC(=S)N1 (stereo not drawn) | 0.164% [at 46.1 µM] (inactive) |  |
| CC(C)OC(=O)c1ccc(NCc2cc(O)ccc2O)cc1Cl |  | 2.24 µM (active) |
| O=C(Nc1cc(C(F)(F)F)ccc1Cl)C(=O)N1CCCCC1 | 10.1% (inactive) |  |
| O=C(O)c1ccc(/C=N/Nc2nc(N3CCCCC3)nc(N3CCCCC3)n2)cc1 | 16% [at 46.1 µM] (inactive) |  |
| CCc1noc(C)c1C(=O)N1CCCC(N2CCN(c3ccc(F)cc3)CC2)C1 (stereo not drawn) | 1.5% (inactive) |  |
| O=C(NCc1nnc(SCC(=O)N2CCCCCC2)o1)c1ccc(F)cc1 | -7.97% (inactive) |  |
| COc1cccc([C@@H]2Oc3ccc(OC)cc3C(=O)[C@@H]2OC(=O)Nc2cc(OC)c(OC)c(OC)c2)c1 | 12.9% [at 14.2 µM] (inactive) |  |
| CC(=O)c1cccc(NC(=O)Nc2ccc(C)cc2)c1 | -2.02% (inactive) |  |
| Cc1ccc(NS(=O)(=O)c2cccs2)cc1S(=O)(=O)N1CCCCCC1 |  | 10 µM (active) |
| CC(NCC(=O)Nc1ccccc1C(=O)NC1CC1)c1ccccc1Cl (stereo not drawn) | -20.8% (inactive) |  |

| Structure (SMILES) | activity change, negative = inhibition | Potency |
| --- | --- | --- |
| CC(=O)c1cc2c(cc1NC(=O)CN1CCCCCC1)OCO2 | -27.1% [at 46.1 µM] (inactive) |  |
| COc1ccc(NC(=O)c2cccc(Cl)c2)c[n+]1[O-] | 5.7% (inactive) |  |
| O=c1nc(NO)ccn1C1CCCO1 (stereo not drawn) | 5.3% (inactive) |  |
| CC(C)c1nc(NC[C@H]2CCCO2)c(C#N)c2c1COC(C)(C)C2 | -28.1% (inactive) |  |
| O=C(Nc1ccccc1Cl)/C(Cl)=C(\Cl)S(=O)c1ccccc1 (stereo not drawn) |  | 3.16 µM (active) |
| O=C(NNc1c2ccccc2nc2ccccc12)c1cc2ccccc2cc1O |  | 3.16 µM (active) |
| c1ccc2cc3c(NCCN4CCOCC4)ccnc3cc2c1 |  | 3.66 µM (active) |
| COc1cccc(NC(=O)C[C@H]2SC(=Nc3ccccc3)NC2=O)c1 | -24.7% (inactive) |  |
| COc1ccc(Cc2nnc(SCC(=O)Nc3ccc(C)c(C)c3)o2)cc1OC | 0.182% [at 46.1 µM] (inactive) |  |
| COc1ccc(CNC(=O)c2cc3c(=O)[nH]c4ccccc4c3s2)cc1 | 8.98% [at 46.1 µM] (inactive) |  |
| O=c1oc2ccccc2c(=O)c2ccccc12 | -5% [at 46.1 µM] (inactive) |  |
| CCOc1cc(C)c(S(=O)(=O)NCc2ccccn2)cc1C | -3.87% (inactive) |  |
| Cc1ccc(NS(=O)(=O)c2ccc(C)c(NC(=O)COc3ccc4ccccc4c3)c2)c(C)c1 |  | 11.2 µM (active) |
| COc1ccc(/C=C/C(=O)OCC(=O)NC2CCCCCC2)cc1OC | 9.04% (inactive) |  |
| CN(CC(=O)NCCc1ccc(S(N)(=O)=O)cc1)CC(=O)Nc1ccc(F)c(F)c1F | -0.907% [at 46.1 µM] (inactive) |  |
| Cc1nc(-c2ccc([N+](=O)[O-])cc2)c(-c2ccccc2)o1 | -2.14% (inactive) |  |
| O=C(O)C[C@H](C(=O)OC[C@H]1CCCO1)N1CCOCC1 | 20% (inactive) |  |
| Cc1nc2ccc(C(=O)N/N=C/c3ccc(O)cc3)cc2[nH]1 | 6.82% [at 46.1 µM] (inactive) |  |
| COc1cccc(/C=N\NC(=O)C2=NNC(=O)C2C)c1O (stereo not drawn) | -25.7% (inactive) |  |
| COc1cc(/C=N/NC(=O)c2cccnc2)ccc1OC(=O)c1cccc(Br)c1 | 2.52% (inactive) |  |
| Cn1c(=O)c2c(nc(NCCc3ccccc3)n2Cc2ccccc2Br)n(C)c1=O | 4.15% [at 46.1 µM] (inactive) |  |
| O=C(CSc1ncnc2c1nnn2Cc1ccc(F)cc1)NC1CCCC1 | 1.23% [at 46.1 µM] (inactive) |  |
| COc1ccc(/C=C/C(=O)Nc2ccc(C34CC5CC(CC(O)(C5)C3)C4)cc2)cc1OC |  | 6.51 µM (active) |
| C=CCn1c(C)cc(C2=NNC(=NCC)SC2)c1C |  | 1.16 µM (active) |
| CCC(=O)Nc1cccc(NC(=O)CSc2nnc(-c3ccc(NS(C)(=O)=O)cc3)n2C)c1 | 9.87% (inactive) |  |
| Cc1cc(C)nc(Nc2cc([N+](=O)[O-])ccc2C)n1 | -0.158% [at 46.1 µM] (inactive) |  |

| Structure (SMILES) | activity change, negative = inhibition | Potency |
| --- | --- | --- |
| O=S(=O)(Nc1ccc2nc(N3CCOCC3)sc2c1)c1ccccc1 | -1.94% (inactive) |  |
| Cc1cccc(-n2nc3c(c2NC(=O)c2cc4ccccc4o2)CS(=O)(=O)C3)c1 | 0.783% (inactive) |  |
| O=[N+]([O-])c1ccccc1/C=C/CN1CCCC(CO)C1 (stereo not drawn) | 15.6% (inactive) |  |
| Cc1ccccc1CN1CCNC(=O)C1CC(=O)NCCC1=CCCCC1 (stereo not drawn) |  | inactive |
| O=C(/C=C/c1cn(-c2ccccc2)nc1-c1ccc2c(c1)OCCO2)NCCCN1CCOCC1 |  | 3.55 µM (active) |
| CN(C)CCCNC(=O)/C=C/c1ccc(OCc2c(F)cccc2Cl)cc1 |  | 3.98 µM (active) |
| COCCCn1c(SCC(=O)Nc2ccccc2)nnc1-c1ccncc1 | -0.876% [at 46.1 µM] (inactive) |  |
| COc1cccc(C(=O)N2CCCC(CCC(=O)NCc3ccc(F)c(F)c3)C2)c1 (stereo not drawn) | -21.9% (inactive) |  |
| Cc1cc(Nc2ccc(N3CCOCC3)cc2)c2cccc(C)c2n1 |  | 0.794 µM (active) |
| Cc1ccc(S(=O)(=O)C2(S(=O)(=O)c3ccc(C)cc3)CCCC2)cc1 |  | 3.98 µM (active) |
| Cc1cc(S(=O)(=O)NCC(C)C)ccc1OCC(=O)NC1CC1 | 9.84% (inactive) |  |
| CCOC(=O)C1(Cc2ccccc2C)CCCN(C(=O)CCc2c(C)noc2C)C1 (stereo not drawn) | -26.5% [at 46.1 µM] (inactive) |  |
| O=C(COC(=O)c1c2c(nc3ccccc13)/C(=C\c1cccs1)CCC2)Nc1ccccc1Cl | -41.2% (inactive) |  |
| CCN(CC)c1ccc(/C=N/Nc2nc(C)cc(C)n2)c(O)c1 |  | 6.51 µM (active) |
| Cc1ccc2[nH]cc(CCCN3C(=O)c4ccccc4C3=O)c2c1 |  | 16.4 µM (active) |
| COc1ccccc1CNC(=O)c1ccc(N(C)S(=O)(=O)c2ccc(C)cc2)cc1 | 0.594% (inactive) |  |
| CCCCOc1ccc(CSC(=N)N)cc1[N+](=O)[O-] |  | 14.1 µM (active) |
| Cc1cccc2[nH]c(CN(C)C(=O)C3CCC(=O)N(CCc4ccccc4)C3)nc12 (stereo not drawn) | 4.9% (inactive) |  |
| COc1cc(-c2cc(C(=O)OCC(=O)Nc3ccc4c(c3)OCO4)c3ccccc3n2)cc(OC)c1OC | -0.942% (inactive) |  |
| CC(C)c1ccc(S(=O)(=O)N2CCN(C(=O)CN3C(=O)NC(C)(c4ccccc4)C3=O)CC2)cc1 (stereo not drawn) | 0.605% (inactive) |  |
| C=CCOc1ccc(C(=O)Nc2ccccc2C(=O)N2CCCC2)cc1 | -3.14% (inactive) |  |
| Cc1ccc(Nc2c3c(nc4ccccc24)CCC3)cc1 |  | 11.2 µM (active) |
| COc1ccc(C2(CNC(=O)Cc3ccc(OC)c(OC)c3)CCCC2)cc1 | -28.1% [at 46.1 µM] (inactive) |  |
| COc1cc2[nH]c(=S)n(Cc3ccc(C)o3)c(=O)c2cc1OC | -7.92% (inactive) |  |
| CCOC(=O)c1ccc(NC(=O)c2cccnc2)cc1 | 0.208% (inactive) |  |
